# Results: the supplement of paper PMC9925115
# ± gives the uncertainty stated by the source.
# What was measured:
# FLX1 = test: cell viability z-score within plate (CellTiter-Glo), mean of 3 biological replicates; higher = higher viability relative to plate (less growth inhibition); conditions: 2 µM; time (hr): 120
# Method: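 FLX1 fibrolamellar carcinoma cells (DNAJB1-PRKACA fusion), 600 cells/well in 384-well plates, treated with a Selleck kinase inhibitor library (L1200) at 2 uM for 5 days (120 hr); viability by CellTiter-Glo. A z-score was computed within each plate and averaged over three biological replicates.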
# [1] = tested on: FLX1 + dox-induced PRKAR1A G325D; test: difference in log2 fold change of viability vs plate median (dox-induced PRKAR1A G325D minus uninduced); higher = compound less effective when PKA is inhibited; conditions: concentration: not stated (2 or 5 uM); 5 days
# Method: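 For each plate a log2 fold change vs the plate median was derived, and the values without dox were subtracted from those with dox, averaged over three biological replicates.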
compound,measurement,setting,value
Cc1nc(Nc2ncc(C(=O)Nc3c(C)cccc3Cl)s2)cc(N2CCN(CCO)CC2)n1 [Dasatinib],cell viability z-score within plate,FLX1,-1.19 ± 0.2
same,difference in log2 fold change of viability,[1],0.18
Cn1ncc(Cl)c1-c1cc(C(=O)N[C@H](CN)Cc2ccc(F)c(F)c2)oc1Cl,cell viability z-score within plate,FLX1,-0.657 ± 0.15
same,difference in log2 fold change of viability,[1],-0.0579
COc1cc2nccc(Oc3ccc(NC(=O)NC4CC4)c(Cl)c3)c2cc1C(N)=O [Lenvatinib (E7080)],cell viability z-score within plate,FLX1,-0.399 ± 0.11
same,difference in log2 fold change of viability,[1],-0.0902
"C[C@H](Nc1ncnc2nc[nH]c12)c1cc2cccc(Cl)c2c(=O)n1-c1ccccc1 [Duvelisib (IPI-145, INK1197)]",cell viability z-score within plate,FLX1,0.585 ± 0.95
same,difference in log2 fold change of viability,[1],-0.0226
COc1cc2c(c(OC)c1OC)-c1c(cc3c(c1OC)OCO3)CC(C)C(C)C2 (configuration not stated) [Schisandrin B (Sch B)],cell viability z-score within plate,FLX1,0.407 ± 0.2
same,difference in log2 fold change of viability,[1],0.277
CN(C)CCCn1cc(C2=C(c3c[nH]c4ccccc34)C(=O)NC2=O)c2ccccc21,cell viability z-score within plate,FLX1,-0.651 ± 0.3
same,difference in log2 fold change of viability,[1],-0.243
CC(C)(C)c1cnc(CSc2cnc(NC(=O)C3CCNCC3)s2)o1,cell viability z-score within plate,FLX1,-1.06 ± 1.3
same,difference in log2 fold change of viability,[1],0.0393
CN1CCCN(C(=O)c2cccc(-c3ccc(/C=C4/C(=O)Nc5ccc(Cl)cc54)o3)c2)CC1,cell viability z-score within plate,FLX1,0.408 ± 0.47
same,difference in log2 fold change of viability,[1],-0.148
CC(C)n1nc(-c2cc3cc(O)ccc3[nH]2)c2c(N)ncnc21 [Torkinib (PP242)],cell viability z-score within plate,FLX1,-0.546 ± 0.32
same,difference in log2 fold change of viability,[1],0.611
N#CC1(c2ccc(NC(=O)c3cccnc3NCc3ccncc3)cc2)CCCC1 [Apatinib],cell viability z-score within plate,FLX1,0.121 ± 0.33
same,difference in log2 fold change of viability,[1],0.497
CNC(=O)c1cc(Oc2ccc(NC(=O)Nc3cc(C(C)(C)C)nn3-c3ccc4ncccc4c3)c(F)c2)ccn1 [Rebastinib (DCC-2036)],cell viability z-score within plate,FLX1,0.382 ± 0.34
same,difference in log2 fold change of viability,[1],0.37
